In all, about 200,000 compounds went through this assay and about 1,600 (0.8%) were called active. The sample holds actives, similar compounds and a random draw of the others, so the mix is not that of the screen.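 The calls were made as follows: active = plate Z-score above 3 for both tubulin-high and condensed-nucleus cell shares, with cell loss under 80%, at 10 µM; inactive = the rest, inconclusive results apart.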

A short description of the test: microtubule stabilizers in HeLa cells, primary screen, imaging, high-content imaging (AID 2205).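 As to % tubulin-high responders: anti alpha tubulin signal scored within the nucleus-defined area of each cell.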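 As to toxicity: 0% = mean cell density of plate MIN control wells and 100% = no cells.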 To be noted: HeLa tubulin immunostaining HCS, 24 h, at 10 µM; % Hoechst-high responders: measured here: nuclear condensation Hoechst responders, stronger effect = higher value, share of cells brighter than vehicle mean+2SD; % tubulin-high responders: stronger effect = higher value, share of cells brighter than vehicle mean+2SD; toxicity: measured here: cytotoxicity by cell density.
In the case of `C[n+]1ccccc1C1CCCC/C1=N\Nc1ccc([N+](=O)[O-])cc1[N+](=O)[O-]` (centres undefined), the % Hoechst-high responders is 1.98%, the % tubulin-high responders is 5.56% (inactive) and the toxicity is 5.84%.
With `O=C(CN1CCC(O)(c2ccccc2)CC1)Nc1ccc2c(c1)OCCO2`, the % Hoechst-high responders was found to be 1.61%, the % tubulin-high responders was 5.34% (inactive) and the toxicity is 10.9%.
On the same counts, the results for `CC(C)OCCCNC(=O)c1cc(Sc2ccc(F)cc2)nc2ccccc12` are 1.81%, 1.25% (inactive) and 6.52%.
In the case of `CCOC(=O)N1CCN(S(=O)(=O)c2ccc(C(=O)Nc3ccc(F)cc3F)cc2)CC1`, the % Hoechst-high responders came out at 35.2%, the % tubulin-high responders was 29.1% (active) and the toxicity is 67.6%.
Turning to `NC(=O)c1ccc(NC(=O)COC(=O)c2c3c(nc4ccccc24)/C(=C\c2ccc4c(c2)OCO4)CCC3)cc1`, the % Hoechst-high responders is 1.77%, the % tubulin-high responders is 5.36% (inactive) and the toxicity is 8.9%.
On the same counts, the results for `CCOC(=O)N/N=C/c1cn(Cc2ccccc2Cl)c2ccccc12` are 1.41%, 1.99% (inactive) and 3.67%.
For `COc1ccc(Nc2oc(-c3ccccc3Cl)nc2C#N)cc1`, the % Hoechst-high responders came out at 19.8%, the % tubulin-high responders was 22.5% (active) and the toxicity was 63.9%.
On the same counts, the results for `CC1Cc2ccccc2N1S(=O)(=O)c1c(N)n(C)c(=O)n(C)c1=O` (centres undefined) are 3.17%, 3.06% (inactive) and 7.69%.
Consider `CN(C)Cc1ccc(F)cc1Sc1cc(Cl)ccc1Cl`, for which the % Hoechst-high responders is 2.47%, the % tubulin-high responders was 4.07% (inactive) and the toxicity amounted to 10%.
On the same counts, the results for `CCOC(=O)c1ccccc1NS(=O)(=O)c1ccc(OC)cc1` are 15.7%, 39.6% (active) and 61.3%.
For the molecule `COc1ccc2c(c1)C(c1cccs1)=NNC(c1cccnc1)=N2`, the % Hoechst-high responders came to 1.1%, the % tubulin-high responders was 2.37% (inactive) and the toxicity was found to be 7.76%.
Take `Cc1ccccc1NCC(=O)N/N=C\c1ccc([N+](=O)[O-])s1`: the % Hoechst-high responders worked out at 2.71%, the % tubulin-high responders is 2.44% (inactive) and the toxicity is 1.44%.
On the same counts, the results for `COc1ccc(C(=O)n2nc(-c3ccc(C)cc3)nc2N)cc1OC` are 34.9%, 48.4% (active) and 31.5%.
On the same counts, the results for `COc1ccccc1-n1c(CNC(=O)c2ccccc2)nnc1SCC(=O)Nc1nnc(C)s1` are 1.91%, 2.83% (inactive) and 6.55%.
On the same counts, the results for `O=c1cc(-c2ccccc2)[nH]c2cc(F)ccc12` are 48.5%, 14.7% (inactive) and 37.5%.
As to `Cc1ccc(S(=O)(=O)NC(=O)N2CCCC(C)(C)C2)cc1`, the % Hoechst-high responders is 0.922%, the % tubulin-high responders was 1.38% (inactive) and the toxicity amounted to 2.22%.
For `Cc1cccc(OCCCC(=O)Nc2ccc(S(=O)(=O)N3CCCC3)cc2)c1`, the % Hoechst-high responders was found to be 2.42%, the % tubulin-high responders is 3.34% (inactive) and the toxicity is 1.31%.
On the same counts, the results for `N#CC1=C(N)Oc2c(sc3ccccc23)C1c1ccco1` (centres undefined) are 55.7%, 24.9% (active) and 32.3%.
For the molecule `CC1=C(C(=O)Nc2ccccc2)C(c2ccco2)C(C#N)=C(SCC(N)=O)N1` (centres undefined), the % Hoechst-high responders was 1.48%, the % tubulin-high responders was 1.69% (inactive) and the toxicity came out at 9.84%.
Consider `Cn1cccc1/C=N/NC(=O)c1ccc(OC(F)(F)C(F)F)cc1`, for which the % Hoechst-high responders is 2.53%, the % tubulin-high responders was 6.72% (inactive) and the toxicity amounted to 7.37%.
In the case of `CCN(CC)c1ccc(S(=O)(=O)N2CCOCC2)cc1NC(=O)CSc1cccc[n+]1[O-]`, the % Hoechst-high responders came out at 1.88%, the % tubulin-high responders is 2.6% (inactive) and the toxicity worked out at 2.07%.
On the same counts, the results for `Cc1ccc(-c2cc(C(=O)N/N=C/C=C/c3ccco3)c3ccccc3n2)cc1C` are 1.03%, 1.52% (inactive) and 10.1%.
For `CS(=O)(=O)Nc1ccc(C2=NN(S(C)(=O)=O)C(c3cccs3)C2)cc1` (centres undefined), the % Hoechst-high responders was determined as 1.8%, the % tubulin-high responders was 1.74% (inactive) and the toxicity is 6.29%.
Regarding `CCOc1ccc2c(c1)C(c1ccc(C)cc1)=NNC(c1ccc(C)cc1)=N2`, the % Hoechst-high responders stood at 14.4%, the % tubulin-high responders was 37.8% (active) and the toxicity stood at 35.7%.
On the same counts, the results for `O=C(COC(=O)c1cc(=O)[nH]c2ccccc12)Nc1nc(-c2cccc(Br)c2)cs1` are 3.67%, 2.11% (inactive) and 8.74%.
On the same counts, the results for `COc1cccc2cc(S(=O)(=O)c3ccc(C)cc3)/c(=N/NS(=O)(=O)c3ccc(C)cc3)oc12` are 2.11%, 3.76% (inactive) and 4.71%.
On the same counts, the results for `COC(=O)c1cc(C(=O)N(Cc2ccccc2)c2ccccn2)cc([N+](=O)[O-])c1` are 2.13%, 3.91% (inactive) and 2.76%.
`CC(Sc1nnc2c(n1)C1CCC2(C)C1(C)C)C(=O)Nc1ccccc1` (centres undefined): the % Hoechst-high responders was determined as 3%, the % tubulin-high responders is 3.52% (inactive) and the toxicity is 9.4%.
Turning to `COc1ccc(C(=O)CSc2nnc(COc3ccccc3)n2Cc2ccco2)cc1`, the % Hoechst-high responders was 8.33%, the % tubulin-high responders was 11.9% (inactive) and the toxicity came to 4.55%.
On the same counts, the results for `COc1ccc(NC(C(=O)Nc2cccc(C(C)=O)c2)c2ccccc2)cc1` (centres undefined) are 4.94%, 2.7% (inactive) and 7.43%.
On the same counts, the results for `CCOC(=O)c1sc2nc(C)nc(SCC(N)=O)c2c1C` are 2.34%, 3.35% (inactive) and 5.02%.
On the same counts, the results for `C=C(C)COc1ccc(-c2n[nH]c(C)c2-c2ccccc2OC)c(O)c1` are 4.86%, 6.2% (inactive) and 5.28%.
In the case of `CCOc1cc(NS(=O)(=O)c2ccc(OC)cc2)c(OCC)cc1NC(C)=O`, the % Hoechst-high responders is 0.933%, the % tubulin-high responders is 2.92% (inactive) and the toxicity stood at 3.17%.
For the molecule `CCCCN1C(=O)CCC(C(=O)O)C1c1ccc(OC)cc1` (centres undefined), the % Hoechst-high responders came to 2.91%, the % tubulin-high responders was 4.23% (inactive) and the toxicity came to 11.7%.
`CSc1ncccc1C(=O)N1CCCC(CCC(=O)NCc2ccccc2F)C1` (centres undefined): the % Hoechst-high responders stood at 1.74%, the % tubulin-high responders is 2.45% (inactive) and the toxicity stood at 3.21%.
For `CC[C@H]1CN2CCc3cc(OC)c(OC)cc3[C@@H]2C[C@@H]1C[C@H]1NCCc2cc(OC)c(OC)cc21`, the % Hoechst-high responders worked out at 20.9%, the % tubulin-high responders was 55.7% (active) and the toxicity came out at 75.2%.
On the same counts, the results for `O=C(NNc1ccccn1)c1ccc(Cl)nc1` are 2.04%, 3.3% (inactive) and 8.78%.
On the same counts, the results for `COc1ccccc1N1CC(O)=C(c2nc3ccccc3s2)C1=N` are 9.29%, 17.8% (active) and 14.3%.

For the origin of these results see PubChem BioAssay AID2205 (University of Pittsburgh Molecular Library Screening Center, 2009).
